# Measurements taken from the supplement of paper PMC12494721.
# Counter-ions that a name gives are not always drawn.
# Tests used:
# Details in all cases: incubation time: 27 h, anaerobic, 37 °C;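 for the amine columns active = adjusted P below 0.05 in both replicates with a change the same way and a mean fold change under 0.8 or over 1.25; inactive = the rest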
# [1] = tested on: Clostridium sporogenes DSM 1664; experiment: growth (OD595) fold change vs plate DMSO controls (fold change (ratio)); higher = more growth
# In short: (§1)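 The measure reported is growth, taken as fold change against the median of DMSO controls on the same plate. Anaerobic mGAM cultures in 96-well plates (27 h, 37 °C) were read at 595 nm, blank-subtracted, corrected for compound background using 20 µM compound solutions in water, and multiplied by a calibration factor of 5 to give OD. Any fold change above 1.5 became NA, and 2 biological replicates were averaged.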
# Escherichia coli IAI1 [2] = experiment: as above
# In short: as §1
# [3] = tested on: Klebsiella aerogenes DSM 30053; experiment: as above
# In short: as §1
# [4] = tested on: Ruminococcus gnavus DSM 108212; experiment: as above
# In short: as §1
# [5] = tested on: Klebsiella aerogenes DSM 30053; experiment: fold change of Histamine concentration vs plate DMSO controls (fold change (ratio)); higher = more amine produced, active = hit call of the paper (significant change in both replicates, either direction)
# In short: (§2)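 In 80 µL wells, cultures of four gut bacterial strains in mGAM started at OD 0.1 before a 1:1 dilution and grew anaerobically at 37 °C for 27 h. Compounds were added to 20 µM final, except sweeteners at 50 µM final. After extraction of whole cultures with cold acetonitrile/methanol plus 0.1% formic acid and centrifugation, amines were measured by LC–triple-quadrupole MS in dynamic MRM mode against external calibration curves, with within-batch drift correction. Values give fold change over DMSO controls on the same plate, averaged across 2 biological replicates.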
# [6] = tested on: Clostridium sporogenes DSM 1664; experiment: fold change of Tryptamine concentration vs plate DMSO controls (fold change (ratio)); higher = more amine produced, active = hit call of the paper (significant change in both replicates, either direction)
# In short: as §2
# [7] = tested on: Ruminococcus gnavus DSM 108212; experiment: as above
# In short: as §2
# Escherichia coli IAI1 [8] = experiment: fold change of Putrescine concentration vs plate DMSO controls (fold change (ratio)); higher = more amine produced, active = hit call of the paper (significant change in both replicates, either direction)
# In short: as §2
# [9] = tested on: Klebsiella aerogenes DSM 30053; experiment: as above
# In short: as §2
# Escherichia coli IAI1 [10] = experiment: fold change of Cadaverine concentration vs plate DMSO controls (fold change (ratio)); higher = more amine produced, active = hit call of the paper (significant change in both replicates, either direction)
# In short: as §2
# [11] = tested on: Klebsiella aerogenes DSM 30053; experiment: as above
# In short: as §2
# [12] = tested on: Ruminococcus gnavus DSM 108212; experiment: fold change of 2-Phenylethylamine concentration vs plate DMSO controls (fold change (ratio)); higher = more amine produced, active = hit call of the paper (significant change in both replicates, either direction)
# In short: as §2
Compound,growth [1],growth (Escherichia coli IAI1 [2]),growth [3],growth [4],fold change of Histamine concentration [5],fold change of Tryptamine concentration [6],fold change of Tryptamine concentration [7],fold change of Putrescine concentration (Escherichia coli IAI1 [8]),fold change of Putrescine concentration [9],fold change of Cadaverine concentration (Escherichia coli IAI1 [10]),fold change of Cadaverine concentration [11],fold change of 2-Phenylethylamine concentration [12]
CS(=O)(=O)OCCCCOS(C)(=O)=O [Busulfan] (20 µM),0.951,1.07,0.991,1.09,0.992 (inactive),1.04 (inactive),1.11 (inactive),1.08 (inactive),0.962 (inactive),1.04 (inactive),1.04 (inactive),1.09 (inactive)
C[C@@H](O)[C@H]1C(=O)N2C(C(=O)O)=C(S[C@@H]3CN[C@H](CNS(N)(=O)=O)C3)[C@H](C)[C@H]12 [Doripenem monohydrate] (20 µM),0,0.00243,0.281,0.0314,0.193 (active),0.0168 (active),0.0858 (active),0.954 (inactive),0.467 (active),2.1 (active),1.08 (inactive),0.0567 (active)
CNCCC=C1c2ccccc2CCc2ccccc21 [Nortriptyline hydrochloride] (20 µM),1.11,0.972,0.974,1.28,1.09 (inactive),1.06 (inactive),0.993 (inactive),0.975 (inactive),1.02 (inactive),1.04 (inactive),0.989 (inactive),1.03 (inactive)
CCOC(=O)/C=C(C)/C=C/C=C(C)/C=C/c1c(C)cc(OC)c(C)c1C [Etretinate] (20 µM),1.04,0.971,0.965,0.927,1.09 (inactive),1.02 (inactive),1.03 (inactive),0.998 (inactive),1.02 (inactive),1 (inactive),0.983 (inactive),1.04 (inactive)
Cc1nccn1CC1CCc2c(c3ccccc3n2C)C1=O (stereo not drawn) [Ondansetron hydrochloride] (20 µM),0.937,0.997,0.989,1.08,1.01 (inactive),1.03 (inactive),1.01 (inactive),1.05 (inactive),0.978 (inactive),1.01 (inactive),0.995 (inactive),1.01 (inactive)
O=S(=O)(O)CCS [Coenzyme M] (20 µM),0.917,1.06,1,1.01,1.12 (inactive),1.02 (inactive),0.951 (inactive),1.03 (inactive),1.01 (inactive),0.979 (inactive),0.986 (inactive),0.902 (inactive)
CC(C)Oc1ccc2c(=O)c(-c3ccccc3)coc2c1 [Ipriflavone] (20 µM),0.986,1.01,0.992,1.03,1 (inactive),1.01 (inactive),1.04 (inactive),0.98 (inactive),1.02 (inactive),1.04 (inactive),0.989 (inactive),1.02 (inactive)
CCCCCCCCc1c(CC)nc2ncnn2c1N (20 µM),1.11,1.05,1.04,1.16,0.991 (inactive),1.03 (inactive),0.997 (inactive),1.01 (inactive),1.01 (inactive),1.04 (inactive),1.01 (inactive),0.968 (inactive)
O=c1[nH]c(=O)n([C@H]2C[C@H](O)[C@@H](CO)O2)cc1I [Idoxuridine] (20 µM),0.856,1.02,1.04,0.871,1.03 (inactive),1.25 (active),1.05 (inactive),1.18 (inactive),1.02 (inactive),0.982 (inactive),1 (inactive),1.08 (inactive)
CN1Cc2c(N)cccc2C(c2ccccc2)C1 (stereo not drawn) [Nomifensine maleate] (20 µM),1.07,0.982,1.01,1.1,0.994 (inactive),0.989 (inactive),1.04 (inactive),0.989 (inactive),1.01 (inactive),0.935 (inactive),1.02 (inactive),0.992 (inactive)
NC(=O)OCC(O)COc1ccc(Cl)cc1 (stereo not drawn) [Chlorphensin carbamate] (20 µM),1.02,1.02,0.951,1.2,0.969 (inactive),0.996 (inactive),0.995 (inactive),1 (inactive),0.913 (inactive),0.951 (inactive),1.02 (inactive),1.07 (inactive)
C[C@H](N)[C@H](O)c1cccc(O)c1 [Metaraminol bitartrate] (20 µM),1.04,0.987,1.09,0.95,1.04 (inactive),1.05 (inactive),1.08 (inactive),1.02 (inactive),1.02 (inactive),0.982 (inactive),0.998 (inactive),1.12 (inactive)
CCN(CC)CCNC(=O)COc1ccc(OC)cc1 [Mefexamide hydrochloride] (20 µM),0.963,1.01,1.08,1.05,0.874 (inactive),1.07 (inactive),1.01 (inactive),1.02 (inactive),0.961 (inactive),1.05 (inactive),1.02 (inactive),0.977 (inactive)
CC(COc1ccccc1)NN (stereo not drawn) [Phenoxypropazine dihydrochloride] (20 µM),1.06,0.99,0.988,0.995,1.05 (inactive),0.619 (active),1 (inactive),1.01 (inactive),1.01 (inactive),0.965 (inactive),1.02 (inactive),1.01 (inactive)
NC(=O)OCC(COC(N)=O)c1ccccc1 [Felbamate] (20 µM),1.07,0.986,0.988,0.902,0.989 (inactive),1.02 (inactive),1.05 (inactive),1 (inactive),0.993 (inactive),1.05 (inactive),0.985 (inactive),1.07 (inactive)
CC(C)c1c(C(=O)Nc2ccccc2)c(-c2ccccc2)c(-c2ccc(F)cc2)n1CC[C@@H](O)C[C@@H](O)CC(=O)O [Atorvastatin] (20 µM),1.02,1.03,1,1.28,1.15 (inactive),1.01 (inactive),1 (inactive),1.01 (inactive),1.02 (inactive),0.984 (inactive),0.998 (inactive),1.02 (inactive)
N=C(N)NCc1cccc(I)c1 [Iobenguane sulfate] (20 µM),0.944,0.983,0.971,0.721,0.89 (inactive),1 (inactive),1.08 (inactive),0.949 (inactive),0.914 (inactive),1.04 (inactive),1.1 (inactive),1.09 (inactive)
CC1(C)S[C@@H]2[C@H](NC(=O)[C@H](C(=O)O)c3ccsc3)C(=O)N2[C@H]1C(=O)O [Ticarcillin sodium] (20 µM),0,1.22,1.02,0,1.04 (inactive),0.0277 (active),0.0454 (active),1.21 (inactive),1.02 (inactive),1.44 (active),0.996 (inactive),0.0536 (active)
CN(C)CCCN1c2ccccc2Sc2ccc(Cl)cc21 [Chlorpromazine hydrochloride] (20 µM),0.986,1.21,1.03,1.29,0.88 (inactive),1.06 (inactive),0.908 (inactive),1.14 (inactive),0.959 (inactive),0.934 (inactive),1.01 (inactive),0.935 (inactive)
CC1(C)[C@@H](O[C@H]2O[C@H](C(=O)O)[C@@H](O)[C@H](O)[C@H]2O[C@@H]2O[C@H](C(=O)O)[C@@H](O)[C@H](O)[C@H]2O)CC[C@]2(C)[C@H]3C(=O)C=C4[C@@H]5C[C@@](C)(C(=O)O)CC[C@]5(C)CC[C@@]4(C)[C@]3(C)CC[C@@H]12 [Glycyrrhizic acid] (50 µM),0.971,0.995,1.07,1.07,0.865 (inactive),0.966 (inactive),1.05 (inactive),1.02 (inactive),0.992 (inactive),1.05 (inactive),1.03 (inactive),1.1 (inactive)
C[C@@H]1C[C@H]2[C@@H]3C[C@H](F)C4=CC(=O)C=C[C@]4(C)[C@@]3(Cl)[C@@H](O)C[C@]2(C)[C@H]1C(=O)COC(=O)C(C)(C)C [Clocortolone pivalate] (20 µM),1.06,1.03,1.04,0.992,1.04 (inactive),1.04 (inactive),1.08 (inactive),1.02 (inactive),0.999 (inactive),1.01 (inactive),0.997 (inactive),1.17 (inactive)
CCOC(=O)[C@H](CCc1ccccc1)N[C@H]1CS[C@H](c2cccs2)CN(CC(=O)O)C1=O [Temocapril hydrochloride] (20 µM),1.1,1.05,1.08,1.05,0.959 (inactive),0.989 (inactive),0.991 (inactive),0.997 (inactive),1.03 (inactive),1.04 (inactive),1.01 (inactive),1.01 (inactive)
Cc1cc(NS(=O)(=O)c2ccc(N)cc2)no1 [Sulfamethoxazole] (20 µM),1.01,1.11,1.06,0.913,1.12 (inactive),0.999 (inactive),1.01 (inactive),1.13 (inactive),1.03 (inactive),0.911 (inactive),1 (inactive),0.978 (inactive)
CC(C(=O)O)c1ccc2c(c1)Cc1cccnc1O2 (stereo not drawn) [Pranoprofen] (20 µM),1.01,1.06,1.03,0.92,0.978 (inactive),0.985 (inactive),0.95 (inactive),0.95 (inactive),1.01 (inactive),0.993 (inactive),1.01 (inactive),0.94 (inactive)
